# Results taken from PubChem BioAssay AID720706 (Broad Institute, 2013).
# Among all 350,000 compounds or so, about 5,500 (1.6%) were called active.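 Rule for the calls: active = significant combined selectivity score with lowered wild-type GFP, culture density cut under 30%, mutant RFP and density less affected; inactive = any of these conditions unmet.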 The entries come from a sample that favours actives as a whole.
# Assay: reduced GFP signal of wild-type E. coli, primary screen, bacterial rRNA inhibitor project, GFP/RFP fluorescence, OD600, single point (AID 720706)
# Conditions: E. coli WT GFP vs humanized-ribosome RFP mutants, 24 h; GFP signal change (wild-type ribosome): stronger effect = lower value, DMSO median 0, no signal -100; OD600 change: measured here: OD600 growth, DMSO median 0, no signal -100; RFP signal change: measured here: RFP humanized mutant strains, DMSO median 0, no signal -100, concentration not given here
Structure (SMILES),GFP signal change (wild-type ribosome),OD600 change [%],RFP signal change [%]
CCOC(=O)C1(CCOc2ccccc2)CCN(Cc2ccc(C#CCCO)cc2)CC1,2.81% (inactive),-4.44,-0.935
N#CCC(=O)N/N=C/c1cn(Cc2ccc3ccccc3c2)c2ccccc12,1.46% (inactive),-2.06,0.715
COc1ccc(C2CC(c3ccccc3)=NN2C(=O)CSc2nccc(=O)[nH]2)cc1 (stereo not drawn),5.08% (inactive),8.39,-0.959
O=C(O)c1[nH]c2ccccc2c1C(c1cccc(O)c1)c1c(C(=O)O)[nH]c2ccccc12,-25.6% (active),-18.5,8.53
C[C@H](NC(=O)[C@H]1N[C@H]2c3ccc(-c4ccc(C(=O)N(C)C)cc4)c(=O)n3C[C@H]2[C@@H]1CO)c1ccccc1,1.87% (inactive),7.26,-1.73
C[C@@H]1CCCCO[C@H](CN(C)S(=O)(=O)c2cccs2)[C@H](C)CN([C@H](C)CO)C(=O)c2cc(NC(=O)c3ccccc3)ccc2O1,0.541% (inactive),-5.5,4.83
O=C(CCN1CCCCC1)NCC[C@@H]1CC[C@H](NS(=O)(=O)c2cccc(Cl)c2)[C@H](CO)O1,3.52% (inactive),6.73,1.99
CC(=O)N1[C@@H]2c3ccc(-c4ccccc4)c(=O)n3C[C@@H]2[C@@H](CO)[C@@H]1C(=O)NCc1ccccc1F,1.92% (inactive),0.235,0.825
O=C(NCCc1c[nH]c2ccccc12)c1cc2ccccc2oc1=O,-5% (inactive),0.635,-0.892
C[C@H]1CN([C@@H](C)CO)C(=O)Cc2cc(NC(=O)NC3CCCCC3)ccc2O[C@@H]1CN(C)Cc1ccc(Oc2ccccc2)cc1,1.65% (inactive),0.966,-0.931
COc1cc(Cl)c(S(=O)(=O)N2CCN(Cc3ccc4c(c3)OCO4)CC2)cc1Cl,-5.43% (inactive),-7.87,-2.97
C[C@H](CO)N1C[C@H](C)[C@@H](CN(C)Cc2ccc3c(c2)OCO3)OCCCC[C@H](C)Oc2ccc(NC(=O)Nc3ccc(C(F)(F)F)cc3)cc2C1=O,7.88% (inactive),-5.08,3.82
Cc1ccc(NS(=O)(=O)c2ccc(-c3coc(C)n3)cc2)c(C)c1,-8.02% (inactive),1.15,7.38
COc1ccc(-c2nc(CCNC(=O)c3ccc(Br)o3)cs2)cc1,-22.8% (inactive),-75.5,-22.8
O=C(C1CCOCC1)N1C[C@H]2[C@@H](c3ccccc31)[C@@H](CO)N2Cc1ccccc1,-1.33% (inactive),0.79,-0.998
O=C(C1CCCCC1)N1CC(=O)N2[C@H](CO)[C@H](c3ccc(-c4ccccc4F)cc3)[C@H]2C1,-9.7% (inactive),-39.9,0.225
COc1ccccc1-c1ccc([C@@H]2C[C@H]3[C@H](CON3C)CN2S(=O)(=O)c2cc(Cl)cc(Cl)c2)cc1,6.53% (inactive),14.8,-4.58
O=C(COC(=O)c1ccc(Br)o1)NC12CC3CC(CC(C3)C1)C2,-10.7% (inactive),-7.12,2.74
Cc1nc(-c2ccc([N+](=O)[O-])cc2)c(-c2ccccc2)o1,-32% (active),-14.4,13.4
Cc1cc(C(=O)COC(=O)C2CC2)c(C)n1-c1ccc(F)cc1,-25.1% (active),-8.48,-5.46
CCCN(C)C[C@@H]1Oc2ncc(-c3ccccc3F)cc2C(=O)N([C@@H](C)CO)C[C@@H]1C,9.44% (inactive),19.7,-1.32

Structure (SMILES),GFP signal change (wild-type ribosome),OD600 change [%],RFP signal change [%]
NNc1nc2c(Cl)cccc2s1,-27.1% (active),-15.6,-0.505
O=C(CC1CC1)N1CC(=O)N2[C@H](CO)[C@H](c3ccc(C#Cc4ccc(F)cc4)cc3)[C@@H]2C1,-21.5% (inactive),-61.2,15.4
COc1ccc2c3c(n(C)c2c1)[C@H](CO)N(C(=O)Cc1ccccc1)CC31CCN(C)CC1,4.41% (inactive),5.73,-1.31
O=C(NNc1cc(Cl)cc(Cl)c1)c1c(F)cccc1Cl,-4.44% (inactive),-4.42,-0.438
O=C(c1cccc(F)c1)N1CC(=O)N2[C@H](C1)[C@@H](c1ccc(C#Cc3ccc(F)cc3)cc1)[C@@H]2CO,1.74% (inactive),-7.67,4.35
Cc1cc(C(=O)OCC(=O)N2c3ccccc3NC(=O)C2(C)C)c(C)n1-c1ccccc1,-9.02% (inactive),-33.1,-9.39
CC1CCCN(c2ccc(C(=O)NCCc3ccccc3)cn2)C1 (stereo not drawn),-19.9% (active),-8.59,0.765
CO[C@H]1CN(C)C(=O)c2ccc(NC(=O)CC(F)(F)F)cc2OC[C@@H](C)N(C(=O)c2ccccc2F)C[C@@H]1C,3.23% (inactive),1.55,3.46
Cc1ccc(C(=O)OCC(=O)NCc2cc(C)c(O)c(C)c2)cc1S(=O)(=O)N1CCCCC1,-24.5% (active),-17,-2.51
C[C@@H]1CN([C@H](C)CO)S(=O)(=O)c2ccc(-c3ccccc3)cc2O[C@@H]1CN(C)C(=O)CC1CC1,-1.82% (inactive),-12.8,1.01
COc1ccc(C(=O)NC2CCN(C(=O)Nc3ccc(F)cc3)CC2)cc1,3.88% (inactive),11.7,-0.144
C[C@H](CO)N1C[C@H](C)[C@H](CN(C)S(=O)(=O)c2cccs2)Oc2c(NS(=O)(=O)c3ccc(Cl)cc3)cccc2C1=O,-5.17% (inactive),-6.49,3.43
CCOC(=O)CNC(=O)/C(=C\c1ccc(F)cc1)NC(=O)c1ccccc1,7.79% (inactive),7.99,-0.754
CCOC(=O)c1sc(/N=C/C2=C(O)CC(C)(C)CC2=O)c(C(=O)OCC)c1C,-22.9% (active),-5.5,-2.5
C=C(C)CSc1nc(N)c2c3c(sc2n1)CCC3,-39.8% (active),-31.8,-10.7
O=C(NCCc1ccccc1)c1c[nH]c2ccc(F)cc2c1=O,-31.8% (active),-19.6,-3.4
C[C@@H]1CCCCO[C@H](CN(C)S(=O)(=O)c2ccccc2)[C@@H](C)CN([C@H](C)CO)C(=O)c2cc(NC(=O)Nc3ccc(F)cc3)ccc2O1,4.23% (inactive),5.59,-0.807
Clc1ccc(C[n+]2cc(-c3ccccc3)n3c2CCC3)cc1,2.79% (inactive),-1.72,-0.921
C/C=C/c1cccc(-c2nc(C(=O)NCCN3CCCC3)cc3c2[C@@H](CCO)N([S@](=O)C(C)(C)C)C3)c1,6.3% (inactive),-2.18,-0.457
COc1cccc(CCNC(=O)c2cccc(NC(=O)C3=C(C)OCCS3)c2)c1,-25.3% (inactive),-16.5,-2.22
